Only some compounds are listed: those with a hit (about 6.8% of all), similar ones and a draw of the others.
Pf Dd2 inh: P. falciparum Dd2 growth inhibition; SYBR Green, 72 h; active compounds read low; activity change, % at 10 µM; actives 2.3% (n = 94,000); AID 1159554; in the data active means activity change below about -80%
Tcruzi prolif: inhibitors of T. cruzi proliferation; T. cruzi beta-gal in NIH3T3, GalScreen luminescence, 90 h; inhibition, % at 8.34 µM; actives 5.9% (n = 77,000); AID 624255;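 active means mean inhibition above about 93%, with at least 55% of replicates each passing it, limit read from the data, passing the limit was not always enough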
C diff HTS: inhibitors of Clostridium difficile growth. growth activity, negative = inhibition, % at 16 µg/mL (by protocol). actives 0.25% (n = 86,000). AID 1259249. Clostridium difficile clinical isolate growth, OD600, 24 h; active compounds read low;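 active means mean growth activity at or below -80% and every replicate also at or below -80%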;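 further: 0% = DMSO wells and -100% = levofloxacin 16 µg/mL wells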
An asterisk follows results filed as active; x = no result shown.

SMILES	Pf Dd2 inh	Tcruzi prolif	C diff HTS
C[C@H](CO)N1C[C@H](C)[C@@H](CN(C)C)Oc2ccc(NC(=O)Nc3ccc(F)cc3)cc2CC1=O	3.5	x	0.9
CC(C)C#Cc1ccc([C@@H]2[C@@H](C#N)N(C(=O)C3CC3)[C@H]2CO)cc1	-9.0	44.3	-17.6
C[C@@H]1CN([C@H](C)CO)C(=O)c2c(c3ccccc3n2C)-c2ccccc2CO[C@H]1CN(C)Cc1cccc2c1OCCCO2	-68.0	x	4.9
Cc1ccc(S(=O)(=O)Nc2ccc3c(c2)C(=O)N([C@H](C)CO)C[C@@H](C)[C@@H](CN(C)C(=O)Nc2ccccc2)OCCCC[C@@H](C)O3)cc1	-83.0*	-60.3	x
COc1cc(CN2[C@@H]3CNC[C@H]2C3c2ccc(-c3cccnc3)cc2)cc(OC)c1 (stereo partly specified)	0.1	x	-3.5
Cc1ccccc1-c1ccccc1[C@@H]1[C@@H](C#N)N(C(=O)c2ccccc2)[C@H]1CO	-8.9	x	-1.6
C[C@H]1CN([C@@H](C)CO)C(=O)c2cc(NC(=O)Cc3ccccc3)ccc2O[C@@H]1CN(C)CC1CC1	2.3	x	-11.1
CCCC(=O)Nc1ccc2c(c1)C(=O)N(C)[C@H]1CC[C@@H](CC(=O)N3CCCCC3)O[C@@H]1CO2	1.3	34.2	-1.4
C[C@@H]1CCCCO[C@H](CN(C)CC2CCCCC2)[C@H](C)CN([C@H](C)CO)C(=O)c2cc(NC(=O)Nc3cccc4ccccc34)ccc2O1	-87.7*	122.3	3.7
O=C(Nc1cccc(F)c1)N1CC(=O)N2[C@H](C1)[C@@H](c1ccc(C#CC3CC3)cc1)[C@@H]2CO	-82.1*	x	-5.1
CCCC#Cc1cnc2c(c1)C(=O)N([C@H](C)CO)C[C@H](C)[C@@H](CN(C)C(=O)Cc1cccnc1)O2	-2.4	17.2	x
COc1ccc(C(=O)Nc2ccc3c(c2)OC[C@H](C)N(C)C[C@H](C)[C@H](OC)CN(C)C3=O)cc1	x	-38.6	-6.8
CCCNC(=O)N[C@H]1CC[C@H](CCn2cc(C3CC3)nn2)O[C@H]1CO	3.9	x	3.9
Cc1ccc(S(=O)(=O)Nc2ccc3c(c2)C(=O)N([C@@H](C)CO)C[C@@H](C)[C@@H](CN(C)Cc2ccncc2)OCCCC[C@H](C)O3)cc1	-68.9	-27.7	x
CS(=O)(=O)Nc1ccc2c(c1)[C@@H]1C[C@@H](CC(=O)NCc3ccccc3)O[C@H](CO)[C@@H]1O2	19.2	19.8	x
COCC#Cc1ccc([C@H]2[C@H](CO)N3C(=O)CN(C(=O)CN4CCOCC4)C[C@@H]23)cc1	-85.3*	x	2.3
COc1ccc(S(=O)(=O)Nc2ccc3c(c2)C(=O)N([C@H](C)CO)C[C@@H](C)[C@H](CN(C)S(C)(=O)=O)OCCCC[C@@H](C)O3)cc1	-21.5	36.5	6.2
O=C(Cc1ccccc1)N[C@@H]1CC[C@@H](CC(=O)N2CCCCC2)O[C@H]1CO	-0.7	14.9	6.0
COc1ccc(NC(=O)N(C)C[C@H]2OCCCC[C@H](C)Oc3ccc(NC(=O)c4ccccc4)cc3C(=O)N([C@@H](C)CO)C[C@H]2C)cc1	-89.0*	x	-2.8
C[C@@H]1CN([C@@H](C)CO)C(=O)c2cccc(NC(=O)Nc3ccc(C(F)(F)F)cc3)c2O[C@@H]1CN(C)Cc1ccccc1	-26.3	29.4	-97.6*
C[C@@H]1CN([C@H](C)CO)C(=O)c2cccc(NC(=O)Nc3cccc4ccccc34)c2O[C@@H]1CN(C)C(=O)Nc1ccc2c(c1)OCO2	-82.8*	79.5	5.6
CO[C@@H]1CN(C)C(=O)c2cc(NC(=O)Cc3ccccc3)ccc2OC[C@@H](C)N(C(=O)c2ccccc2F)C[C@@H]1C	-50.1	-94.7	x
C[C@@H]1CN([C@H](C)CO)C(=O)c2cc(NC(=O)Nc3ccc(F)cc3)ccc2O[C@@H](C)CCCCO[C@@H]1CN(C)Cc1ccc(C(=O)O)cc1	-0.1	-5.1	7.9
CO[C@@H]1CN(C)C(=O)c2cc(NC(=O)c3nc4ccccc4s3)ccc2OC[C@@H](C)N(Cc2ccncc2)C[C@H]1C	-86.8*	83.6	33.6
O=C(C[C@H]1C=C[C@@H](NC(=O)c2ccncc2)[C@H](CO)O1)NCC1CC1	24.4	9.8	x
C[C@@H]1CN([C@H](C)CO)C(=O)c2cc(C3=CCCCC3)cnc2O[C@@H]1CN(C)C(=O)c1ccccc1	-52.2	x	-5.9

Assay outcomes (PubChem BioAssay)
